Measurements published in the supplement of paper PMC11417369.
Over roughly 25,000 sequences, “ln(normalized median fluorescence intensity)” has its median near 6.7; the highest 2% begin near 10. This is one part of a sample in which the highest values are shown more often than they occur.

test system: PfHDP1 homeodomain (GST-tagged); assay: gcPBM binding intensity (ln(normalized median fluorescence intensity)); higher = stronger DNA binding
Outline: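 Plasmodium falciparum DNA-binding domains carrying a GST tag were expressed in E. coli and applied for 1 h, at about 25 μg on average, to an Agilent 4 × 180k array. The array held primer-extended double-stranded 36-bp intergenic genomic probes together with negative controls, and binding took place in 1× PBS with 1% milk, 0.2 mg/ml BSA, 0.5% salmon testes DNA and 0.03% Triton X-100. An Alexa488 anti-GST antibody detected bound protein, and the array was scanned at 488 nm. Binding intensity is taken as the highest Masliner-normalised natural-log median intensity across replicate spots of either probe orientation.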

Row | Sequence | gcPBM binding intensity (ln)
1 | TATATATATATATGTATGCACTTTAATTTTATAAGG | 9.31
2 | TATATATATATGTGCACACATATATAATATGTATAA [CACACA_site715] | 10.1
3 | ATATATATATAATAAGTGCAAAAAAAAGAAAAAAAT | 9.3
4 | ACTAAAAAATATATATGTACATAATAATATATTATT [XGTACX_site1260] | 6.66
5 | AATTTAATATAATGCACACATAAAACAAAAACAAAA [CACACA_site529] | 10.5
6 | ATAATATAAATATACACACACACATATATATATATA [CACACA_site2905] | 9.28
7 | TTATAAAGAAAAAATTGCTTTAAAAGAAAGATTACA [CACACA_negctrl_site960] | 5.87
8 | TTTGATCGATGGATTTAACACACAAAAAAAAAAAAA [CACACA_site9279] | 6.32
9 | TATATATCTTTATGCACACACAAAGAAAATTTTCCT [CACACA_site7366] | 10.5
10 | ATATATATATATAGTGCACACATATAAAATATATAT [CACACA_site8884] | 10.3
11 | TATATATAATATTATACACACATATATGCATAATAT [CACACA_site54] | 7.56
12 | CAGTTTACTAATATTGCACACGAATATGAAAAAGAG [CACACA_site8941] | 9.89
13 | ATATAATCTGAGTGCACACAAATAAATAAACATACA [CACACA_site422] | 10.2
14 | TATATATATATATGAGTGCATATGTGTAATATAAAA | 9.65
15 | AATTAACAAAGACACACACACACACGCACAAAAAAA [CACACA_site6388] | 7.33
16 | ATAATTATAAAATAAACACACATATATATTTATATG [CACACA_site440] | 6.29
17 | TATAAAAATGTGCACACACACACATATTTATATTTA [CACACA_site6826] | 10.1
18 | AACAACTATTAATTTACACACATGTATATATTTTAC [CACACA_site3116] | 6.82
19 | TTCATATAATTATATACATGCATAAATTCTAAGTAA [TGCATGCA_site622] | 6.78
20 | AAATGTATACACATGGTGCGTAATATATTATATATA [GTGCAC_site9877] | 7.85
21 | ACATAAAATAAATATACACACATATGTATATATCAT [CACACA_site7424] | 6.52
22 | ATAAAATATATATATATAAAAATAAATACATAAATA [GTGCAC_negctrl_site157] | 6.31
23 | TGAATATTCATATGCACACAAATTAATATACATAAT [CACACA_site442] | 10.3

Row | Sequence | gcPBM binding intensity (ln)
24 | AAATAAAATTATAATACATGCATACATACATATATA [TGCATGCA_site69] | 6.3
25 | AAAAATAAAATATATACATGCATATACATATTATAT [TGCATGCA_site668] | 6.31
26 | TATAAAAAAATAAAAGGAATATACTTGCAAAGGGTA [CACACA_negctrl_site1438] | 8.14
27 | ATATAGTTGTCATATTGTACACTTTAGGGTTGGTTA [XGTACX_site7339] | 6.64
28 | CCATGTCAAACATTTGCACACAAAAAAATAAAAATT [CACACA_site4546] | 9.71
29 | TAAATATATATATATTGTACAAAACAAATGTGAATT [XGTACX_site696] | 7.1
30 | TTTGTTAATTATAAATGTACATATTATATATATATA [XGTACX_site8870] | 8.42
31 | ACCCTCATATTATAGACACACACAAAAAAAATAAAA [CACACA_site7941] | 6.66
32 | AATATAATATAATGCACACATAAAAAAAAAATCAAA [CACACA_site122] | 11
33 | AATAATAAAAAAAGTGCACACACATAATATATATAT [CACACA_site9100] | 8.79
34 | ATGCACTCATTGTGCACACGCATATTACGAAAAGAA [CACACA_site2638] | 10.8
35 | ATCATATTTATATTGGTGCATTATGCATGAAATTTA [GTGCAC_site9571] | 10.6
36 | ATACATATGGTGGATCGTACATATATATAATATGTA [XGTACX_site8631] | 6.5
37 | TTTTTTTTTTTTTTGTGTACATATAATGCACATTAT [XGTACX_site6505] | 10.1
38 | TATTCTTACAAAAGTAGTACAATCATTCATATTTTT [XGTACX_site631] | 6.42
39 | TTTATAAAATTTATTGCACACAATTATTTTATAATT [CACACA_site2489] | 9.98
40 | TATAATAATAATTATACATGCATGAATATTTATATG [TGCATGCA_site811] | 6.46
41 | CAAAAAAAGAAAGCTACACACATTTATGTGCTATAT [CACACA_site2777] | 6.72
42 | ATATATATTATTTCTACACACATATATATAATATGT [CACACA_site3374] | 6.9
43 | ATTTTAAATATTTGTGGTACCCCTTTTTTGTAACAA [XGTACX_site5590] | 6.71
44 | AAAAAAAAAAGAAACACACACATATATATATATAAT [CACACA_site5052] | 6.7
45 | ACATAATTATTATGCACACATATTTTTATGTATTTA [CACACA_site698] | 10.2
